Bioassay records as filed in PubChem.
The list is not random: actives were taken first. Their share in the collection is about 21%.
Cycloheximide cs = counter-screen for Shiga toxin inhibitors: cycloheximide protein synthesis inhibition | cell reporter, cycloheximide protein synthesis inhibition counterscreen | max response, % | 300,000 compounds, 12% hits | AID 2314; in the data active = max response mostly above about 13%, no sharp cut-off; inactive = mostly below about 14%; note: read at 38.3 µM for the half of the compounds with a filed dose; 0% is about no effect
AMA1 RON2 block = AMA1-RON2 (P. falciparum) interaction inhibition. AlphaScreen AMA1-biotinylated RON2 peptide binding. Potency, µM (doses to about 58.2 µM), for the others: at the highest dose activity change, negative = inhibition, actives largely listed as inhibitors. 360,000 compounds, 0.2% hits. AID 720542;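 note: potency is the fitted concentration of half-maximal effect; 0% = vehicle wells and -100% = peptide control; nearly all actives have a fitted effect of over 45% in size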
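AMA1 (3D7) with his tag at 25 nM final met compounds first, then biotinylated RON2 peptide at 25 nM; detection used donor plus acceptor beads, 10 µg/mL apiece, read by AlphaScreen after 30 min at room temperature.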
Pf growth 96h = P. falciparum growth inhibition at 96 hours; P. falciparum luciferase reporter growth, 96 h; Potency, µM (top dose mostly 28.7 µM), for inactives: top-dose activity change, negative = inhibition, most hits filed as inhibitors; 320,000 compounds, 6.9% hits; AID 504834; note: potency is the fitted concentration of half-maximal effect; % is set by controls: 0 for no effect and ±100 for the full control effect
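P. falciparum expressing integrated firefly luciferase grown in erythrocytes (2% hematocrit, 0.05% parasitemia final) with compounds for 96 hours at 37 C, 5% CO2. Growth inhibition read as loss of luminescence after adding luciferase detection reagent.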
Pf growth 48h = P. falciparum growth inhibition at 48 hours (one generation); P. falciparum luciferase growth in erythrocytes, 48 h; AID 504832; 310,000 compounds, 5.9% hits; Potency, µM (top dose mostly 28.7 µM), for the others: at the top dose activity change, negative = inhibition, usual class: inhibitors; note: potency is the fitted concentration of half-maximal effect; % is set by controls: 0 for no effect and ±100 for the full control effect
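In quantitative HTS format, infected erythrocytes bearing luciferase-reporter parasites were treated for a single generation at 37 C. Luminescence after adding detection reagent served as the growth measure.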
HCV inh = blocks hepatitis C virus; 340,000 compounds, 3.4% hits; Potency, µM (doses to about 41.8 µM), without a hit: at the highest dose activity change, negative = inhibition, hits mostly inhibitors; Huh7.5.1 HCVcc-Cre infection, luciferase reporter, 44 h; AID 651820; note: potency is the fitted concentration of half-maximal effect; % is set by controls: 0 for no effect and ±100 for the full control effect
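HCVcc-Cre virus at an moi near 0.5 was added right after compound to cells cultured 4 h from seeding (1,000 cells/well). Luciferase activity was determined 44 h later, 15 min after substrate addition at RT.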
Shiga inhibitor = inhibitors of Shiga toxin in Vero cells. AID 2315. Vero cells, Shiga toxin protein synthesis inhibition reporter. inhibition, % at 38.7 µM. 290,000 compounds, 9.2% hits; in the data active = inhibition mostly above about 28%, no sharp cut-off; inactive = mostly below about 43%; note: 0% is about no effect
* marks the source's active call; other numbers are inactive results; ? = inconclusive; . = not tested or not shown; [ ] = dose if it differs, or a comment. Unless noted, calls come from the whole dose curve; as a rule, active = well fitted curve in the direction sought with a large enough effect; inconclusive = small, poorly fitted or top-dose-only effect, or another doubt; inactive = no such curve, though single readings can be large; an effect the other way counts as inactive or inconclusive.

SMILES	Cycloheximide cs	AMA1 RON2 block	Pf growth 96h	Pf growth 48h	HCV inh	Shiga inhibitor
CC1=CC(C)C2(COC(=O)Nc3ccccc3)COC(C)C1C2C (stereo unspecified)	13*	-16%	?	?	0%	36
COc1ccc(C2=Nc3ccccc3N(C(=O)c3ccc4ncccc4c3)C2C(=O)NC(C)(C)C)cc1 (stereo unspecified)	.	-11%	.	.	.	.
CCOc1ccc(C(=S)N2CCCC2)cc1	14*	-3%	?	6%	-2%	88*
CC(C)(O)C#CC#CCN1CCOCC1	1	-1%	10µM*	7%	11%	-5
CN(CC(=O)Nc1ccccc1Br)C(=O)CN1CCN(c2ccccc2Cl)CC1	.	6%	?	?	8%	.
COc1ccc(NC(=O)CC2C(=O)N(c3cccc(OC)c3)C(=O)N2CCC(C)C)cc1 (stereo unspecified)	-1	1%	12µM*	.	-22%	-16
Nc1ncc(Br)cc1S(=O)(=O)NCCC(=O)N1CCN(c2ccccn2)CC1	-6	13%	6%	12µM*	27%	-22
CC1(C)Cc2c(cnn2-c2ccccc2)C(NC(=O)CCCn2cncn2)C1 (stereo unspecified)	24*	-17%	12µM*	-19%	16%	29
CC1CC(C)CN(c2ncc3c(n2)CC(c2ccccc2Cl)CC3=O)C1 (stereo unspecified)	-1	-4%	15µM*	10µM*	-2%	-9
OC(c1ccc(F)cc1)c1ncc(-c2cccc3ccccc23)[nH]1 (stereo unspecified)	.	6%	.	.	.	.
COc1ccc(C(=O)OCCN2C(=O)c3ccccc3C2=O)cc1	17	3%	44%	?	5%	54*
COc1ccc(N2C(=O)CSC23C(=O)N2c4c(cccc43)C(C)=CC2(C)C)cc1 (stereo unspecified)	4	-13%	7.4µM*	.	?	-10
CC(C)(C)NC(=O)NC(=O)CN1CCCc2ccccc21	2	-22%	-55%	?	-1%	2
O=[N+]([O-])c1ccc(Oc2ccc(S(=O)(=O)N3CCOCC3)cn2)cc1	.	7%	-3%	3%	-10%	.
CC1CN(c2nc3ccccc3nc2NS(=O)(=O)c2ccccc2)CC(C)O1 (stereo unspecified)	.	-1%	.	.	8%	.
CCOC(=O)N1CCc2c(sc3c2c(=O)n(Cc2ccccc2)c(=O)n3CC(=O)NCC2CCCO2)C1 (stereo unspecified)	-3	-7%	?	5.9µM*	11%	3
O=c1c2ccccc2ncn1CCCSc1ccccc1	9.6*	13%	?	22%	18%	24
O=C(CCCC(=O)N/N=C\c1ccccn1)N/N=C\c1ccccn1	0	107%	?	18%	7%	-20
CCCn1c(CCl)nc2cc(S(=O)(=O)N3CCOCC3)ccc21	.	1%	.	.	9%	.
C=CCOc1ccccc1/C=N/NC(=O)c1ccc(Cl)cc1Cl	8	0%	-9%	4%	-18%	16
COc1ccc(CN2C(=O)Cc3c2nc(N)c2c(N)nc(N4CCOCC4)c(C#N)c32)cc1	-3	66%	?	?	?	-9
O=C(CSc1nnc(Cc2ccccc2)n1Cc1ccccc1)NCc1ccco1	12	-5%	10%	?	7%	23*
CCCCN(Cc1ccco1)C(=O)C1CCCN(c2ncnc3c2nc2n3CCCCC2)C1 (stereo unspecified)	3	-6%	15%	9.3µM*	?	25
CC(C)(C)NC(=O)C(c1ccco1)N(C(=O)Cn1nnc(-c2ccc(F)cc2)n1)c1ccccc1F (stereo unspecified)	-1	-24%	1%	?	?	7
O=C1C(Cl)=C(N2CCN(c3ccccc3[N+](=O)[O-])CC2)C(=O)c2ccccc21	-4	?	8.3µM*	?	?	13
SMILES	Cycloheximide cs	AMA1 RON2 block	Pf growth 96h	Pf growth 48h	HCV inh	Shiga inhibitor
C/C(=N\NC(=O)Cc1cccn1C)c1cccc2ccccc12	-5	-11%	-28%	.	-20%	3
COCCN1CCN(C(=O)c2cc(COc3ccc(F)cc3F)on2)CC1	1	-13%	?	15%	11%	10
NC(c1csc(Nc2ccc(C(F)(F)F)cn2)n1)C1CCCCC1 (stereo unspecified)	.	70%	.	.	.	.
Cc1ccccc1OCC(=O)NS(=O)(=O)c1ccc(Cl)cc1	-4	-13%	5.2µM*	-10%	17%	-4
CC1=C(/C=C/C(C)=C/C=C/C(C)=C/C(=O)Nc2ccc(O)cc2)C(C)(C)CCC1	.	-14%	?	12µM*	6.3µM*	.
CCC(C)(C(=O)Nc1ccc(OC)cc1)N(C)C(=O)Cn1nnnc1N (stereo unspecified)	-2	3%	20%	-14%	-10%	-14
CCOC(=O)C1CCN(Cc2ccc(OCc3ccccc3)cc2)CC1	3	?	0%	10%	-8%	6
O=C(c1ccc(S(=O)(=O)N2CCCCCC2)cc1)N1CCN(Cc2ccccc2)CC1	.	11%	?	?	?	.
CCOc1ccc(Cl)cc1/C=N/NC(N)=O	-2	2%	26%	30%	14µM*	-11
Cc1ccccc1N1CCN(C2CCCN(C(=O)c3ccsc3)C2)CC1 (stereo unspecified)	9	-7%	?	-16%	-2%	-14
C[C@@H](O)C(N)C(=O)O (stereo partly specified)	-6	.	.	.	.	-4
CC(C)NC(=S)N/N=C/c1c[nH]c2ccccc12	18*	47%	27%	?	-6%	29*
CC(C)N(C(=O)[C@H]1C[C@H](CC(=O)NCC23CC4CC(CC(C4)C2)C3)C(=O)N2CCc3c([nH]c4cc(-c5ccco5)ccc34)[C@]12C)C(C)C	.	-5%	.	.	4%	.
C=C(C)C(=O)Oc1ccc(N2C(=O)[C@@H]3C4C=CC(C4)[C@@H]3C2=O)cc1	-3	0%	7%	5%	27%	-5
COc1ccc(CNC(=O)CCS(=O)(=O)c2ccc3c(c2)oc(=O)n3C)cc1	-10	6%	8.3µM*	14%	12%	-1
COc1ccc(OC)c(NC(=O)COc2coc(CN3CCc4ccccc43)cc2=O)c1	.	-29%	?	10µM*	?	.
COc1ccc(CN(C)C(=O)CCl)cc1	13	-3%	10µM*	13µM*	?	-10
O=C(COC(=O)CNC(=O)c1cccc(OC(F)F)c1)NNC(=O)c1ccccc1	.	12%	?	-27%	-1%	.
CC(=O)Oc1ccccc1N1C(=O)c2ccc(C(=O)O)cc2C1=O	2	-2%	4%	11%	3%	15
CCc1nc(SCc2ccc(OC)c(Br)c2)n[nH]1	10	29%	22%	-4%[0.00184 µM]	-27%	69
